In the library only some 2.4% were active in any assay of this set; here they are far more common.
miR122 inh – miR-122 inhibition in Huh7 cells | activation (reporter increase), % at 12.5 µM | Huh7 miR-122 Renilla luciferase sensor, 48 h; neutral wells = 0, positive control = 100 | hit rate 0.3% among 340,000 | AID 602342;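 active = mean replicate activation score at least 90 and every replicate individually at or above 90; inconclusive = only one of the two criteria met; inactive = neither criterion met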;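 note: higher luciferase means less miR-122 activity so hits act as miR-122 inhibitors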
GSIS activator – primary screen for activators of insulin secretion dependent on glucose, INS-1E cells, GLuc reporter luminescence; INS-1E GLuc reporter insulin secretion, 2-3 h; hit rate 0.61% among 370,000; AID 743287; activation, % at 16.6 µM;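 active = lowest replicate activation of at least 40%, so every replicate reaches that level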
Dyrk1A ADPGlo – blocks rat Dyrk1A kinase activity | inhibition, % at 12.5 µM | ADP-Glo luminescence, NFATc1 peptide | Q63470 | hit rate 0.43% among 310,000
MITF TRPM1 HTS – MITF TRPM1 promoter activation in melanoma cells. SK-MEL-5 TRPM1-promoter luciferase, 24 h; % of positive control, neutral wells = 0. activation, % at 12.5 µM. hit rate 0.75% among 300,000. AID 588334;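 active = mean activation of at least 80% with every replicate also reaching 80%; inconclusive = mean reaches 80% but some replicate falls short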
Wnt bcat act – activators of Wnt/beta-catenin signaling | Wnt/beta-catenin reporter cell assay, activator, plate reader | AID 743398 | hit rate 1.2% among 300,000 | activation, % at 9.35 µM; in the data active = activation above about 30%, passing the limit was not always enough; inconclusive = no clear call, values can overlap the other calls
NSD2 HMT inh – blocks human histone methyltransferase NSD2 | O96028 | NSD2 peptide methylation, AlphaScreen, 120 min | inhibition, % at 12.5 µM | hit rate 0.54% among 310,000 | AID 743445
Target sequence (O96028 whole entry, looked up): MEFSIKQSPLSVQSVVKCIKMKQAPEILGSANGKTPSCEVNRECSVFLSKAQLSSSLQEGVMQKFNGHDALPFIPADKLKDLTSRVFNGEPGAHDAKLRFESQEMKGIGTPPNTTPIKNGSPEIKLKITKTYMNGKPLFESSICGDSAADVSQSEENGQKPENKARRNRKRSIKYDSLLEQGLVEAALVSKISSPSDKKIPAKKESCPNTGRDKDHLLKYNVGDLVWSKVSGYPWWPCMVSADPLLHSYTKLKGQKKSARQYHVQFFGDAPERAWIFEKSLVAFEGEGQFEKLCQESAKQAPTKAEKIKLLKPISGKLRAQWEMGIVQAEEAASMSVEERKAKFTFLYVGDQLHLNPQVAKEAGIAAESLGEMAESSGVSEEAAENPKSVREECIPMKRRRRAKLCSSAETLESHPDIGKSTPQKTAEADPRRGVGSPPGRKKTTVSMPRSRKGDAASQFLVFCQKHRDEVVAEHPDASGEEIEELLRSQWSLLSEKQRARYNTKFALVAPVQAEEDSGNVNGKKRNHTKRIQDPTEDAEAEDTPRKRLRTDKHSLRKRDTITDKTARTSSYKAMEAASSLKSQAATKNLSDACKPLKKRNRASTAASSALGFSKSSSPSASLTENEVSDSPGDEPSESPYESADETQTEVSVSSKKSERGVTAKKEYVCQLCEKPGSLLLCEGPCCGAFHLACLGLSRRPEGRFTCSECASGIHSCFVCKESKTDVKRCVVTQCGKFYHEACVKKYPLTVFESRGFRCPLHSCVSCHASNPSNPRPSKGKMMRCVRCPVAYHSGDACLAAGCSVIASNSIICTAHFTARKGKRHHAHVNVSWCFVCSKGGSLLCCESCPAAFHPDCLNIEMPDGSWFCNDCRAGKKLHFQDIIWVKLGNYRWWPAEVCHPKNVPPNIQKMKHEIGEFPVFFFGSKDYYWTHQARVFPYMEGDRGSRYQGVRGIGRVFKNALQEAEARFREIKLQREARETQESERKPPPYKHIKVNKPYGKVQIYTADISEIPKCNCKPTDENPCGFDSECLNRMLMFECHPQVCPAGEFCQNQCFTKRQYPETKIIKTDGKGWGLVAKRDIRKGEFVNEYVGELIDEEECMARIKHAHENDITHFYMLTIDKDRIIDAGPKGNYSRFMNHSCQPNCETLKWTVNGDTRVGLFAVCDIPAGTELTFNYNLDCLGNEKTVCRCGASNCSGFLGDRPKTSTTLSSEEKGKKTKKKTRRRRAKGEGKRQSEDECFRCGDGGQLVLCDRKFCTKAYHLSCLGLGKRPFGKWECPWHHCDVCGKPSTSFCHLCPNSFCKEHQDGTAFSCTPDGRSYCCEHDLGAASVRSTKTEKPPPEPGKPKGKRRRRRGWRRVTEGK
Large screens that a line does not name were inactive. Cut-off read from the data, not from the text of the source, unless noted: active = inhibition above about 50%; inactive = the rest.

CCOC(=O)C1=C(C)NC(C)=C(C(=O)OC)C1c1cccc([N+](=O)[O-])c1 (centres undefined)	none (no result: NSD2 HMT inh)
COc1cccc(OCCN2CCN(c3ncnc4c3cnn4-c3ccccc3)CC2)c1	none (no result: GSIS activator, Wnt bcat act)
Cn1c(N)c(C(=O)COC(=O)c2cc(S(=O)(=O)N3CCOCC3)ccc2F)c(=O)n(C)c1=O	Wnt bcat act 96 (no result: GSIS activator, Dyrk1A ADPGlo)
COc1ccc(-c2cc(C)no2)cc1S(=O)(=O)Nc1ccccc1	miR122 inh 119.7
Cc1cccnc1NC(=O)Nc1cccc(Cl)c1	MITF TRPM1 HTS 91
Cc1ccc(Oc2nc3ccccn3c(=O)c2/C=C(\C#N)C(=O)Nc2c(C)n(C)n(-c3ccccc3)c2=O)cc1	none (no result: miR122 inh)
O=C(CC1CC1)N1[C@H](CO)[C@H](c2ccccc2)C12CN(S(=O)(=O)c1ccccc1)C2	none (no result: miR122 inh, Dyrk1A ADPGlo, MITF TRPM1 HTS, Wnt bcat act, NSD2 HMT inh)
N/C(=N\OC(=O)c1cccc2ccccc12)c1cccnc1	Wnt bcat act 45
CCCCNC(=O)NC1(C(F)(F)F)Oc2ccccc2O1	none (no result: Wnt bcat act)
O=C(/C=C/c1ccco1)Nc1nc(-c2ccccn2)cs1	none (no result: miR122 inh)
CCOC(=O)C1CCCN(c2c(NCC3CCCN3CC)c(=O)c2=O)C1 (centres undefined)	none (no result: NSD2 HMT inh)
Cc1ccc(S(=O)(=O)Nc2cccc3c2O[C@H](CN(C)Cc2ccc(Cl)c(Cl)c2)[C@@H](C)CN([C@H](C)CO)C3=O)cc1	none (no result: Dyrk1A ADPGlo, MITF TRPM1 HTS, Wnt bcat act, NSD2 HMT inh)
COc1ccc(CCNC(=O)COC(=O)CCC(=O)c2cccs2)cc1OC	none (no result: Dyrk1A ADPGlo)
COc1ccc(-c2cc(C)no2)cc1S(=O)(=O)Nc1cccc(C)c1	miR122 inh 117.3
COc1ccccc1C(=O)Nc1ccc2c(C)cc(=O)oc2c1	MITF TRPM1 HTS 88, Wnt bcat act 48 (no result: miR122 inh)
CCN(CC)S(=O)(=O)c1ccc(C(=O)Nc2cc3oc4ccccc4c3cc2OC)cc1	none (no result: miR122 inh, Wnt bcat act)
Cc1ccc(-c2[nH]nc3c2C(c2cccnc2)C(C#N)=C(N)O3)cc1 (centres undefined)	GSIS activator 78.1
Cc1ccc(-c2nn(-c3ccccc3)cc2C=O)o1	Wnt bcat act 46
O=c1oc(-c2cc3ccccc3o2)nc2sc3c(c12)CCCC3	MITF TRPM1 HTS 101
Cc1ccccc1-c1ccc([C@H]2[C@@H](CO)N3CCCCN(S(=O)(=O)c4cn(C)cn4)C[C@@H]23)cc1	none (no result: Dyrk1A ADPGlo, MITF TRPM1 HTS, Wnt bcat act, NSD2 HMT inh)
Cc1noc(C)c1S(=O)(=O)Nc1ccc2c(c1)C(=O)N([C@@H](C)CO)C[C@@H](C)[C@H](CN(C)Cc1ccc(Cl)c(Cl)c1)OCCCC[C@@H](C)O2	none (no result: Dyrk1A ADPGlo, MITF TRPM1 HTS, Wnt bcat act, NSD2 HMT inh)
C[C@@H]1CN([C@H](C)CO)C(=O)c2cc(C#CCN(C)C)cnc2O[C@H]1CN(C)S(=O)(=O)c1cn(C)cn1	GSIS activator 40 (no result: Dyrk1A ADPGlo, MITF TRPM1 HTS, Wnt bcat act, NSD2 HMT inh)
Cc1ccc(OCc2cc(C(=O)NCC3COCCO3)no2)cc1C (centres undefined)	none (no result: Dyrk1A ADPGlo)
COc1ccc(-c2ccc(SCC(=O)NCc3ccco3)nn2)cc1OC	GSIS activator 62 (no result: Wnt bcat act)
COC(=O)[C@H]1[C@H](CO)[C@H]2Cn3c(ccc(C4=CCCCC4)c3=O)[C@H]2N1Cc1cccnc1	none (no result: miR122 inh, Dyrk1A ADPGlo, MITF TRPM1 HTS, Wnt bcat act, NSD2 HMT inh)
CC(C)n1nc(C(=O)Nc2ccccc2N2CCOCC2)c2ccccc2c1=O	GSIS activator 120 (no result: miR122 inh)
O=C(NCCOc1ccccc1)c1cc2ccccc2o1	MITF TRPM1 HTS 102.4 (no result: GSIS activator)
CCN(C[C@@H]1[C@@H](c2ccccc2)[C@H](CO)N1C(C)=O)C(=O)NC1CCCC1	none (no result: Dyrk1A ADPGlo, MITF TRPM1 HTS, Wnt bcat act, NSD2 HMT inh)
CCN(CC(=O)Nc1c(F)cccc1F)C(=O)CNC(=O)c1cccs1	Wnt bcat act 38
CC(C)(CNC(=O)c1cccc(S(=O)(=O)N2CCCCC2)c1)N1CCOCC1	Wnt bcat act 119 (no result: GSIS activator, Dyrk1A ADPGlo, MITF TRPM1 HTS, NSD2 HMT inh)
Cn1cnc([N+](=O)[O-])c1S(=O)(=O)c1cccc(Cl)c1	GSIS activator 104.1 (no result: miR122 inh, NSD2 HMT inh)
CC(C)C1C(C#N)=C(N)Oc2n[nH]c(-c3ccccc3)c21 (centres undefined)	none (no result: MITF TRPM1 HTS)
COc1ccc(/C=C2\CCC(C3CCCC3)C2=O)cc1 (centres undefined)	MITF TRPM1 HTS 98 (no result: miR122 inh)
COc1cc(SC)ccc1C(=O)Nc1cc(C)c(OCC(=O)N2CCOCC2)c(C)c1	none (no result: miR122 inh, NSD2 HMT inh)
CC(=C/C(=O)O)/C=C/c1ccco1	none (no result: miR122 inh)
C[C@H](CO)N1C[C@H](C)[C@H](CN(C)CC2CCOCC2)Oc2cc(C3=CCCC3)ccc2S1(=O)=O	none (no result: miR122 inh, Dyrk1A ADPGlo, MITF TRPM1 HTS, Wnt bcat act, NSD2 HMT inh)
Cc1ccc(S(=O)(=O)N(C)C[C@@H]2OCCCC[C@@H](C)Oc3ccc(NC(=O)NC(C)C)cc3C(=O)N([C@H](C)CO)C[C@H]2C)cc1	none (no result: Dyrk1A ADPGlo, MITF TRPM1 HTS, Wnt bcat act, NSD2 HMT inh)
C[C@@H]1CN([C@H](C)CO)C(=O)c2cc(C3=CCCCC3)cnc2O[C@H]1CN(C)C(=O)CN1CCOCC1	GSIS activator 171 (no result: miR122 inh, Dyrk1A ADPGlo, MITF TRPM1 HTS, Wnt bcat act, NSD2 HMT inh)
